Test results: PubChem BioAssay (Tox21)
Records with an inconclusive call do not appear. Active and inactive are the calls of the source. The call rests on the fitted dose curve; in most records, active means well fitted curve in the direction sought with a large enough effect in the repeat runs; inconclusive means weak or mixed curves; inactive means no such curve, though single readings can be large; an effect the other way counts as inactive or inconclusive.

Assays:
[1] = A CellTox Green Cytotoxicity Assay to monitor cytotoxicity in HEK293 cells - 40 hour (AID 1224871); further: nearly all actives have a fitted effect of over 45% in size; further: potency means the concentration at half of the fitted maximal effect
Procedure, shortened: (§1)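 Seeding of HEK293 cells together with cytotoxicity dye preceded a 5 h incubation at 37 C/5% CO2. Test compounds in DMSO were then added and fluorescence monitored across 40 h.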

[2] = qHTS RealTime-Glo MT Cell Viability Assay in HEK293 cells - 16 hour (AID 1224872); further: nearly all actives have a fitted effect of over 50% in size; further: potency means the concentration at half of the fitted maximal effect
Procedure, shortened: (§2)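 Homogeneous bioluminescent viability format in HEK293 cells (600 cells/well). Following 5 h at 37 C/5% CO2, 23 nL compound was pintooled; the signal was measured repeatedly during 40 h incubation.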

[3] = qHTS RealTime-Glo MT Cell Viability Assay in HepG2 cells - 8 hour (AID 1224873); further: nearly all actives have a fitted effect of over 55% in size
Procedure, shortened: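 Real-time viability: cells seeded at 600 per well together with NanoLuc and cell-permeant prosubstrate, compounds added after 5 h incubation. Luminescence tracked at 0, 8, 16, 24, 32 and 40 h of exposure.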

[4] = qHTS RealTime-Glo MT Cell Viability Assay in HEK293 cells - 40 hour (AID 1224874); conditions: RealTime-Glo luminescence; max response: hits give low values; further: nearly all actives have a fitted effect of over 50% in size; further: potency means the concentration at half of the fitted maximal effect
Procedure, shortened: (§3)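 Tox21 screen in HEK293 using RealTime-Glo MT chemistry, with cells and reagent co-dispensed. Luminescence proportional to viable cell number was captured at intervals during 40 h compound exposure at 37 C.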

[5] = A CellTox Green Cytotoxicity Assay to monitor cytotoxicity in HEK293 cells - 24 hour (AID 1224875); further: series mostly up to about 77 µM; nearly all actives have a fitted effect of over 45% in size
Procedure, shortened: as §1

[6] = A CellTox Green Cytotoxicity Assay to monitor cytotoxicity in HepG2 cells - 16 hour (AID 1224876); further: nearly all actives have a fitted effect of over 45% in size
Procedure, shortened: (§4)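 Nonlytic assay: viable cells exclude the dye, so fluorescence scales with cell death. HepG2 at 600 cells/well, compounds added after 5 h, signal read across 40 h.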

[7] = qHTS RealTime-Glo MT Cell Viability Assay in HepG2 cells - 32 hour (AID 1224877); further: nearly all actives have a fitted effect of over 55% in size
Procedure, shortened: (§5)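 Cell number in HepG2 cultures estimated from NanoLuc luminescence generated by metabolic reduction of a prosubstrate by living cells. The homogeneous, nonlytic format allowed repeated reads at 0, 8, 16, 24, 32 and 40 h of compound exposure.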

[8] = A CellTox Green Cytotoxicity Assay to monitor cytotoxicity in HepG2 cells - 24 hour (AID 1224878); further: nearly all actives have a fitted effect of over 45% in size
Procedure, shortened: as §4

[9] = A CellTox Green Cytotoxicity Assay to monitor cytotoxicity in HepG2 cells - 40 hour (AID 1224879); further: nearly all actives have a fitted effect of over 40% in size; further: potency means the concentration at half of the fitted maximal effect
Procedure, shortened: as §4

[10] = qHTS RealTime-Glo MT Cell Viability Assay in HEK293 cells - 0 hour (AID 1224880)
Procedure, shortened: as §3

[11] = A CellTox Green Cytotoxicity Assay to monitor cytotoxicity in HEK293 cells - 32 hour (AID 1224881); further: nearly all actives have a fitted effect of over 40% in size; further: potency means the concentration at half of the fitted maximal effect
Procedure, shortened: as §1

[12] = A CellTox Green Cytotoxicity Assay to monitor cytotoxicity in HepG2 cells - 0 hour (AID 1224882); further: nearly all actives have a fitted effect of over 35% in size
Procedure, shortened: as §4

[13] = A CellTox Green Cytotoxicity Assay to monitor cytotoxicity in HepG2 cells - 32 hour (AID 1224883); further: nearly all actives have a fitted effect of over 50% in size
Procedure, shortened: as §4

[14] = A CellTox Green Cytotoxicity Assay to monitor cytotoxicity in HEK293 cells - 8 hour (AID 1224884); further: nearly all actives have a fitted effect of over 35% in size
Procedure, shortened: as §1

[15] = qHTS RealTime-Glo MT Cell Viability Assay in HepG2 cells - 16 hour (AID 1224885); further: nearly all actives have a fitted effect of over 50% in size
Procedure, shortened: as §5

[16] = qHTS RealTime-Glo MT Cell Viability Assay in HEK293 cells - 24 hour (AID 1224886); further: nearly all actives have a fitted effect of over 50% in size; further: potency means the concentration at half of the fitted maximal effect
Procedure, shortened: as §2

[17] = qHTS RealTime-Glo MT Cell Viability Assay in HEK293 cells - 8 hour (AID 1224887); further: nearly all actives have a fitted effect of over 50% in size; further: potency means the concentration at half of the fitted maximal effect
Procedure, shortened: as §3

[18] = A CellTox Green Cytotoxicity Assay to monitor cytotoxicity in HEK293 cells - 16 hour (AID 1224888); further: nearly all actives have a fitted effect of over 35% in size
Procedure, shortened: as §1

[19] = qHTS RealTime-Glo MT Cell Viability Assay in HepG2 cells - 0 hour (AID 1224889); further: nearly all actives have a fitted effect of over 50% in size
Procedure, shortened: as §5

[20] = A CellTox Green Cytotoxicity Assay to monitor cytotoxicity in HepG2 cells - 8 hour (AID 1224890); further: nearly all actives have a fitted effect of over 45% in size
Procedure, shortened: as §4
On the % scale 0 is the no-effect control and ±100 the full control effect.

c1ccc(CN2CCNCC2)cc1
inactive: Potency [1] | Potency [2] | Potency [3] | max response [4] 3.29% | Potency [5] | Potency [6] | Potency [7] | Potency [8] | Potency [9] | Potency [10] | Potency [11] | Potency [12] | Potency [13] | Potency [14] | Potency [15] | Potency [16] | Potency [17] | Potency [18] | Potency [19]

Cc1c(F)c(F)c(COC(=O)C2C(/C=C(\Cl)C(F)(F)F)C2(C)C)c(F)c1F (stereo unspecified)
inactive: Potency [1] | Potency [2] | Potency [3] | max response [4] 6.54% | Potency [5] | Potency [6] | Potency [7] | Potency [8] | Potency [9] | Potency [10] | Potency [11] | Potency [12] | Potency [13] | Potency [14] | Potency [16] | Potency [18] | Potency [19] | Potency [20]

CCCCN=C=O
inactive: Potency [1] | Potency [2] | Potency [3] | max response [4] 2.49% | Potency [5] | Potency [6] | Potency [7] | Potency [8] | Potency [9] | Potency [10] | Potency [11] | Potency [12] | Potency [13] | Potency [15] | Potency [16] | Potency [17] | Potency [18] | Potency [19] | Potency [20]

Cc1ccc(N)cc1C
inactive: Potency [1] | Potency [2] | Potency [3] | max response [4] 13.4% | Potency [5] | Potency [6] | Potency [7] | Potency [8] | Potency [9] | Potency [10] | Potency [11] | Potency [12] | Potency [13] | Potency [14] | Potency [15] | Potency [16] | Potency [17] | Potency [18] | Potency [19] | Potency [20]

O=S(=O)(Cl)c1ccccc1
inactive: Potency [1] | Potency [2] | Potency [3] | max response [4] 11.8% | Potency [5] | Potency [6] | Potency [7] | Potency [8] | Potency [9] | Potency [10] | Potency [11] | Potency [12] | Potency [13] | Potency [15] | Potency [16] | Potency [17] | Potency [18] | Potency [19]

CCCCc1c(C)nc(NCC)nc1OS(=O)(=O)N(C)C
inactive: Potency [1] | Potency [3] | Potency [5] | Potency [6] | Potency [7] | Potency [8] | Potency [9] | Potency [10] | Potency [11] | Potency [12] | Potency [13] | Potency [14] | Potency [15] | Potency [18] | Potency [19] | Potency [20]
active: Potency [2] 12.3 µM | Potency [4] 13.8 µM | Potency [16] 12.3 µM | Potency [17] 9.77 µM

O=Cc1ccc(Cl)cc1Cl
inactive: Potency [1] | Potency [2] | Potency [3] | max response [4] -1.06% | Potency [5] | Potency [6] | Potency [7] | Potency [8] | Potency [9] | Potency [10] | Potency [11] | Potency [12] | Potency [13] | Potency [14] | Potency [15] | Potency [16] | Potency [17] | Potency [18] | Potency [19] | Potency [20]

NCCCNCCCN
active: Potency [1] 62.6 µM | Potency [11] 62.6 µM
inactive: Potency [2] | Potency [3] | max response [4] -7.03% | Potency [7] | Potency [8] | Potency [9] | Potency [10] | Potency [12] | Potency [13] | Potency [14] | Potency [15] | Potency [16] | Potency [17] | Potency [19] | Potency [20]

CC1Sc2c(C(=O)O)c(=O)c3cc(F)c(N4CCNCC4)cc3n21 (stereo unspecified)
inactive: Potency [1] | Potency [2] | Potency [3] | max response [4] 1.01% | Potency [5] | Potency [7] | Potency [8] | Potency [9] | Potency [10] | Potency [11] | Potency [12] | Potency [13] | Potency [14] | Potency [15] | Potency [16] | Potency [17] | Potency [18] | Potency [19] | Potency [20]

CC(C)(CCl)C(=O)Cl
inactive: Potency [1] | Potency [2] | Potency [3] | Potency [5] | Potency [6] | Potency [7] | Potency [8] | Potency [9] | Potency [10] | Potency [11] | Potency [12] | Potency [13] | Potency [14] | Potency [15] | Potency [16] | Potency [17] | Potency [18] | Potency [19]

Sc1ccccc1Cl
inactive: Potency [1] | Potency [2] | Potency [3] | max response [4] -1.55% | Potency [5] | Potency [7] | Potency [9] | Potency [10] | Potency [11] | Potency [15] | Potency [16] | Potency [17] | Potency [18] | Potency [19]

O=C(N[C@H](c1ccccc1)[C@@H]1CN2CCC1CC2)c1c(Cl)ccc(C(F)(F)F)c1Cl
inactive: Potency [3] | Potency [6] | Potency [12] | Potency [14] | Potency [15] | Potency [19] | Potency [20]
active: Potency [1] 78.8 µM | Potency [2] 78.8 µM | Potency [4] 70.2 µM | Potency [9] 70.2 µM | Potency [11] 78.8 µM | Potency [16] 70.2 µM

CCOP(O)OCC
inactive: Potency [1] | Potency [2] | Potency [3] | max response [4] 0.744% | Potency [5] | Potency [7] | Potency [8] | Potency [10] | Potency [11] | Potency [12] | Potency [13] | Potency [14] | Potency [15] | Potency [16] | Potency [17] | Potency [18] | Potency [19] | Potency [20]

C=CC(=O)OC(C)(C)C
inactive: Potency [1] | Potency [2] | Potency [3] | max response [4] 13.5% | Potency [5] | Potency [7] | Potency [8] | Potency [9] | Potency [10] | Potency [11] | Potency [12] | Potency [13] | Potency [14] | Potency [15] | Potency [16] | Potency [17] | Potency [18] | Potency [19]
